Several values for one entry are separate records, joined by “and”; a condition that tells them apart may be missing. Equal entries are not always repeated. Out of some 5,500 compounds screened, about 2,000 (36%) were called active. Roughly 18% stayed inconclusive and do not appear here. Rule as the data show it: active = normalized growth mostly below about 0.91 (no sharp cut-off); inconclusive = no clear call, values can overlap the other calls; inactive = mostly above about 0.92. This is one part of the list.
Assay: chemical genetic growth profiling, strain panel (AID 1159580);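 also: tested at 20 µM; growth read once vehicle control cultures reached saturation at 30 °C; 1 = growth at the plate median or of vehicle wells; lower values mean less growth of the strain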
Conditions: S. cerevisiae deletion strains, growth OD

Measured: normalized growth

N#Cc1c(Cl)c(Cl)c(Cl)c(C#N)c1Cl
0.992 (inactive) and 0.126 (active): locus YHR030C, strain SLT2, stronger effect = lower value
active: locus YAL021C, strain ccr4, stronger effect = lower value 0.0842 | locus YAL026C, strain drs2, stronger effect = lower value 0.0831 | locus YAL030W, strain snc1, stronger effect = lower value 0.0677 | locus YBL061C, strain skt5, stronger effect = lower value 0.0748 | locus YBR009C, strain hhf1, stronger effect = lower value 0.0742 | locus YBR023C, strain chs3, stronger effect = lower value 0.0756 | locus YBR171W, strain sec66, stronger effect = lower value 0.0931 | locus YBR231C, strain swc5, stronger effect = lower value 0.077 | locus YBR279W, strain paf1, stronger effect = lower value 0.0631 | locus YCL011C, strain gbp2, stronger effect = lower value 0.0716 | locus YCL016C, strain dcc1, stronger effect = lower value 0.0812 | locus YCL061C, strain MRC1, stronger effect = lower value 0.078 | locus YCL069W, strain vba3, stronger effect = lower value 0.0768 | locus YCR088W, strain abp1, stronger effect = lower value 0.0707 | locus YDL005C, strain med2, stronger effect = lower value 0.0898 | locus YDL040C, strain nat1, stronger effect = lower value 0.0666 | locus YDR001C, strain nth1, stronger effect = lower value 0.071 | locus YDR069C, strain doa4, stronger effect = lower value 0.0807 | locus YDR137W, strain rgp1, stronger effect = lower value 0.106 | locus YDR159W, strain sac3, stronger effect = lower value 0.113 | locus YDR195W, strain ref2 0.161 | locus YDR297W, strain sur2, stronger effect = lower value 0.0715 | locus YDR334W, strain swr1, stronger effect = lower value 0.0727 | locus YDR335W, strain msn5, stronger effect = lower value 0.0699 | locus YDR392W, strain spt3, stronger effect = lower value 0.0937 | locus YEL003W, strain gim4, stronger effect = lower value 0.0699 | locus YEL037C, strain rad23, stronger effect = lower value 0.0662 | locus YEL061C, strain CIN8 (second series), stronger effect = lower value 0.0687 | locus YER015W, strain faa2, stronger effect = lower value 0.078 | locus YER016W, strain bim1, stronger effect = lower value 0.0769 | locus YER111C, strain swi4, stronger effect = lower value 0.0874 | locus YER155C, strain BEM2 (second series), stronger effect = lower value 0.108 | locus YFR010W, strain ubp6, stronger effect = lower value 0.0828 | locus YGL167C, strain pmr1, stronger effect = lower value 0.0894 | locus YGL173C, strain kem1, stronger effect = lower value 0.084 | locus YGL227W, strain vid30, stronger effect = lower value 0.0779 | locus YGL240W, strain doc1, stronger effect = lower value 0.0947 | locus YGL253W, strain hxk2, stronger effect = lower value 0.0661 | locus YHR013C, strain ard1, stronger effect = lower value 0.114 | locus YHR027C, strain rpn1, stronger effect = lower value 0.0746 | locus YHR079C, strain IRE1, stronger effect = lower value 0.142 | locus YHR142W, strain chs7, stronger effect = lower value 0.0874 | locus YJL092W, strain hpr5, stronger effect = lower value 0.0707 | locus YJL095W, strain BCK1 (second series), stronger effect = lower value 0.0749 | locus YJL115W, strain asf1, stronger effect = lower value 0.0849 | locus YJL129C, strain trk1, stronger effect = lower value 0.106 | locus YJL154C, strain vps35, stronger effect = lower value 0.07 | locus YJL164C, strain tpk1, stronger effect = lower value 0.0766 | locus YJL166W, strain qcr8, stronger effect = lower value 0.0732 | locus YJR066W, strain TOR1, stronger effect = lower value -0.00264
1 (inactive) and 0.151 (active): locus YJL095W, strain BCK1, stronger effect = lower value
inactive: locus YAL013W, strain DEP1, stronger effect = lower value 1 | locus YBR021W, strain FUR4, stronger effect = lower value 0.953 | locus YBR229C, strain ROT2, stronger effect = lower value 0.991 | locus YCL029C, strain bik1, stronger effect = lower value 0.976 | locus YDL035C, strain GPR1, stronger effect = lower value 1 | locus YDL074C, strain BRE1, stronger effect = lower value 1.01 | locus YDL101C, strain DUN1, stronger effect = lower value 1 | locus YDL134C, strain PPH21, stronger effect = lower value 0.992 | locus YDL185W, strain tfp1, stronger effect = lower value 0.951 | locus YDL192W, strain arf1, stronger effect = lower value 0.984 | locus YDR101C, strain arx1, stronger effect = lower value 0.986 | locus YDR150W, strain NUM1, stronger effect = lower value 1.01 | locus YDR162C, strain NBP2, stronger effect = lower value 1.01 | locus YDR318W, strain mcm21, stronger effect = lower value 0.975 | locus YDR388W, stronger effect = lower value 0.97 | locus YDR502C, strain sam2, stronger effect = lower value 0.996 | locus YEL061C, strain CIN8, stronger effect = lower value 1 | locus YER110C, stronger effect = lower value 0.976 | locus YER155C, strain BEM2, stronger effect = lower value 0.993 | locus YER167W, strain BCK2, stronger effect = lower value 0.993 | locus YGL078C, strain dbp3, stronger effect = lower value 0.983 | locus YGL086W, strain mad1, stronger effect = lower value 0.976 | locus YGL248W, strain PDE1, stronger effect = lower value 0.994 | locus YGR078C, strain PAC10, stronger effect = lower value 1.01 | locus YGR135W, strain pre9, stronger effect = lower value 0.998 | locus YGR229C, strain SMI1, stronger effect = lower value 1 | locus YGR252W, strain gcn5, stronger effect = lower value 0.932 | locus YHR079C, strain IRE1 (second series), stronger effect = lower value 0.98 | locus YHR094C, strain hxt1, stronger effect = lower value 0.979 | locus YHR129C, strain ARP1, stronger effect = lower value 1 | locus YHR200W, strain rpn10, stronger effect = lower value 0.973 | locus YIL066C, strain RNR3, stronger effect = lower value 0.989 | locus YIL073C, strain SPO22, stronger effect = lower value 0.969 | locus YIL125W, strain kgd1, stronger effect = lower value 0.98 | locus YIR030C, strain dcg1, stronger effect = lower value 0.976 | locus YJL134W, strain LCB3, stronger effect = lower value 0.998 | locus YJL168C, strain set2, stronger effect = lower value 0.985 | locus YJL187C, strain SWE1 (second series), stronger effect = lower value 0.994 | locus YJR043C, strain POL32, stronger effect = lower value 0.994
